Measurements reported in PubChem BioAssay AID1159580 (chemical genetic matrix, 2015).
The whole screen tested about 5,500 compounds, of which about 2,000 (36%) were called active. Inconclusive results (about 18%) are left out. Rule as the data show it: active = normalized growth mostly below about 0.91 (no sharp cut-off); inconclusive = no clear call, values can overlap the other calls; inactive = mostly above about 0.92. The list shows a part of the results.

Test: chemical genetic growth profiling, strain panel (AID 1159580);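 also: tested at 20 µM; growth read once vehicle control cultures reached saturation at 30 °C; 1 = growth at the plate median or of vehicle wells; lower values mean less growth of the strain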
Settings: growth OD
[1] = S. cerevisiae deletion strains, locus YBR021W, strain FUR4, active compounds read low
[2] = S. cerevisiae deletion strains, locus YBR229C, strain ROT2, active compounds read low
[3] = S. cerevisiae deletion strains, locus YCL029C, strain bik1, active compounds read low
[4] = S. cerevisiae deletion strains, locus YDL035C, strain GPR1, active compounds read low
[5] = S. cerevisiae deletion strains, locus YDL074C, strain BRE1, active compounds read low
[6] = S. cerevisiae deletion strains, locus YDL101C, strain DUN1, active compounds read low
[7] = S. cerevisiae deletion strains, locus YDL185W, strain tfp1, active compounds read low
[8] = S. cerevisiae deletion strains, locus YDL192W, strain arf1, active compounds read low
[9] = S. cerevisiae deletion strains, locus YDR101C, strain arx1, active compounds read low
[10] = S. cerevisiae deletion strains, locus YDR162C, strain NBP2, active compounds read low
[11] = S. cerevisiae deletion strains, locus YDR318W, strain mcm21, active compounds read low
[12] = S. cerevisiae deletion strains, locus YDR388W, active compounds read low
[13] = S. cerevisiae deletion strains, locus YDR502C, strain sam2, active compounds read low
[14] = S. cerevisiae deletion strains, locus YEL061C, strain CIN8, active compounds read low
[15] = S. cerevisiae deletion strains, locus YER110C, active compounds read low
[16] = S. cerevisiae deletion strains, locus YER155C, strain BEM2, active compounds read low
[17] = S. cerevisiae deletion strains, locus YER167W, strain BCK2, active compounds read low
[18] = S. cerevisiae deletion strains, locus YGL078C, strain dbp3, active compounds read low
[19] = S. cerevisiae deletion strains, locus YGL086W, strain mad1, active compounds read low
[20] = S. cerevisiae deletion strains, locus YGL248W, strain PDE1, active compounds read low
[21] = S. cerevisiae deletion strains, locus YGR135W, strain pre9, active compounds read low
[22] = S. cerevisiae deletion strains, locus YGR252W, strain gcn5, active compounds read low
[23] = S. cerevisiae deletion strains, locus YHR030C, strain SLT2, active compounds read low
[24] = S. cerevisiae deletion strains, locus YHR079C, strain IRE1 (second series), active compounds read low
[25] = S. cerevisiae deletion strains, locus YHR094C, strain hxt1, active compounds read low
[26] = S. cerevisiae deletion strains, locus YHR129C, strain ARP1, active compounds read low
[27] = S. cerevisiae deletion strains, locus YHR200W, strain rpn10, active compounds read low
[28] = S. cerevisiae deletion strains, locus YIL066C, strain RNR3, active compounds read low
[29] = S. cerevisiae deletion strains, locus YIL073C, strain SPO22, active compounds read low
[30] = S. cerevisiae deletion strains, locus YIL125W, strain kgd1, active compounds read low
[31] = S. cerevisiae deletion strains, locus YIR030C, strain dcg1, active compounds read low
[32] = S. cerevisiae deletion strains, locus YJL095W, strain BCK1, active compounds read low
[33] = S. cerevisiae deletion strains, locus YJL134W, strain LCB3, active compounds read low
[34] = S. cerevisiae deletion strains, locus YJL168C, strain set2, active compounds read low
[35] = S. cerevisiae deletion strains, locus YJL187C, strain SWE1 (second series), active compounds read low
[36] = S. cerevisiae deletion strains, locus YJR043C, strain POL32, active compounds read low
[37] = S. cerevisiae deletion strains, locus YKL009W, strain mrt4, active compounds read low
[38] = S. cerevisiae deletion strains, locus YKL068W, active compounds read low
[39] = S. cerevisiae deletion strains, locus YKL085W, strain MDH1 (second series), active compounds read low
[40] = S. cerevisiae deletion strains, locus YKL085W, strain MDH1, active compounds read low
[41] = S. cerevisiae deletion strains, locus YKL190W, strain CNB1, active compounds read low
[42] = S. cerevisiae deletion strains, locus YKR001C, strain vps1, active compounds read low
[43] = S. cerevisiae deletion strains, locus YLR039C, strain RIC1, active compounds read low
[44] = S. cerevisiae deletion strains, locus YLR058C, strain SHM2, active compounds read low
[45] = S. cerevisiae deletion strains, locus YLR102C, strain apc9, active compounds read low
[46] = S. cerevisiae deletion strains, locus YLR262C, strain YPT6, active compounds read low
[47] = S. cerevisiae deletion strains, locus YLR268W, strain sec22, active compounds read low
[48] = S. cerevisiae deletion strains, locus YLR330W, strain CHS5, active compounds read low
[49] = S. cerevisiae deletion strains, locus YLR342W, strain FKS1 (second series), active compounds read low
[50] = S. cerevisiae deletion strains, locus YLR371W, strain rom2, active compounds read low
[51] = S. cerevisiae deletion strains, locus YLR418C, strain cdc73, active compounds read low
[52] = S. cerevisiae deletion strains, locus YML016C, strain PPZ1, active compounds read low
[53] = S. cerevisiae deletion strains, locus YML032C, strain rad52, active compounds read low
[54] = S. cerevisiae deletion strains, locus YML124C, strain tub3, active compounds read low
[55] = S. cerevisiae deletion strains, locus YMR078C, strain ctf18, active compounds read low
[56] = S. cerevisiae deletion strains, locus YMR223W, strain ubp8, active compounds read low
[57] = S. cerevisiae deletion strains, locus YMR307W, strain GAS1, active compounds read low
[58] = S. cerevisiae deletion strains, locus YNL067W, strain RPL9B, active compounds read low
[59] = S. cerevisiae deletion strains, locus YNL233W, strain BNI4, active compounds read low
[60] = S. cerevisiae deletion strains, locus YNL250W, strain rad50, active compounds read low
[61] = S. cerevisiae deletion strains, locus YNL271C, strain bni1, active compounds read low
[62] = S. cerevisiae deletion strains, locus YNL298W, strain CLA4, active compounds read low
[63] = S. cerevisiae deletion strains, locus YNL307C, strain MCK1, active compounds read low
[64] = S. cerevisiae deletion strains, locus YNR052C, strain pop2, active compounds read low
[65] = S. cerevisiae deletion strains, locus YOL012C, strain htz1
[66] = S. cerevisiae deletion strains, locus YOL147C, strain pex11, active compounds read low
[67] = S. cerevisiae deletion strains, locus YOR061W, strain CKA2, active compounds read low
[68] = S. cerevisiae deletion strains, locus YOR069W, strain VPS5, active compounds read low
[69] = S. cerevisiae deletion strains, locus YOR136W, strain idh2, active compounds read low
[70] = S. cerevisiae deletion strains, locus YOR144C, strain elg1, active compounds read low
[71] = S. cerevisiae deletion strains, locus YOR184W, strain ser1, active compounds read low
[72] = S. cerevisiae deletion strains, locus YOR316C, strain cot1, active compounds read low
[73] = S. cerevisiae deletion strains, locus YPL055C, strain LGE1, active compounds read low
[74] = S. cerevisiae deletion strains, locus YPR119W, strain clb2, active compounds read low
[75] = S. cerevisiae deletion strains, locus YPR141C, strain kar3, active compounds read low
[76] = S. cerevisiae deletion strains, locus YPR163C, strain tif3, active compounds read low
[77] = S. cerevisiae deletion strains, locus YPR167C, strain met16, active compounds read low
[78] = S. cerevisiae deletion strains, strain wtn01, active compounds read low

Measured: normalized growth

COc1ccc(-c2coc3c(OC)c(O)ccc3c2=O)cc1
active: S. cerevisiae deletion strains, locus YDL134C, strain PPH21, active compounds read low 0.888 | [10] 0.792 | [19] 0.929 | [42] 0.896 | [51] 0.808 | [63] 0.896
inactive: [1] 0.951 | [2] 0.92 | [3] 0.97 | [4] 0.935 | [5] 0.9 | [6] 0.928 | [7] 0.949 | [8] 0.931 | [9] 0.944 | [11] 0.951 | [12] 0.965 | [13] 0.953 | [14] 0.958 | [15] 0.953 | [16] 0.997 | [17] 0.956 | [18] 0.961 | [20] 0.927 | [21] 0.931 | [22] 0.826 | [23] 0.976 | [24] 0.946 | [25] 0.952 | [26] 0.96 | [27] 0.936 | [28] 0.882 | [29] 0.884 | [30] 0.967 | [31] 0.962 | [32] 0.813 | [33] 0.968 | [34] 0.963 | [35] 0.916 | [36] 0.914 | [37] 0.928 | [38] 0.946 | [39] 0.944 | [40] 0.944 | [41] 0.958 | [43] 0.861 | [44] 0.931 | [45] 0.965 | [46] 0.86 | [47] 0.942 | [48] 0.953 | [49] 0.86 | [50] 0.969 | [52] 0.963 | [53] 0.958 | [54] 0.952 | [55] 0.95 | [56] 0.943 | [57] 0.769 | [58] 0.918 | [59] 0.892 | [60] 0.968 | [61] 0.945 | [62] 0.94 | [64] 0.964 | S. cerevisiae deletion strains, locus YOL006C, strain TOP1, active compounds read low 0.742 | [65] 0.945 | [66] 0.966 | [67] 0.933 | [68] 0.969 | [69] 0.98 | [70] 0.966 | [71] 0.876 | [72] 0.961 | [73] 0.86 | [74] 0.977 | [75] 0.955 | [76] 0.931 | [77] 0.954 | [78] 0.962 | S. cerevisiae strains, strain wild type, active compounds read low 0.95

COc1ccc(-c2coc3c(OC)c(OC)cc(OC)c3c2=O)cc1
inactive: S. cerevisiae deletion strains, locus YAL013W, strain DEP1, active compounds read low 0.977 | [1] 0.875 | [2] 0.998 | [3] 1 | [4] 0.985 | [5] 0.961 | [6] 0.993 | [7] 0.992 | [8] 0.991 | [9] 0.983 | S. cerevisiae deletion strains, locus YDR150W, strain NUM1, active compounds read low 0.991 | [10] 0.893 | [11] 0.978 | [12] 1.01 | [13] 0.982 | [14] 1 | [15] 0.995 | [16] 0.998 | [17] 0.977 | [18] 1 | [19] 0.974 | [20] 0.979 | S. cerevisiae deletion strains, locus YGR078C, strain PAC10, active compounds read low 0.94 | [21] 0.969 | [22] 0.848 | [23] 0.997 | [24] 0.993 | [25] 0.996 | [26] 0.995 | [27] 0.985 | [28] 0.951 | [29] 0.973 | [30] 0.992 | [31] 1.01 | [32] 0.899 | [33] 1 | [34] 0.995 | [35] 0.971 | [36] 0.964 | S. cerevisiae deletion strains, locus YJR075W, strain HOC1, active compounds read low 0.974 | [37] 0.981 | [38] 1.02 | [39] 0.993 | [40] 0.993 | [41] 0.986 | [42] 0.903 | [43] 0.928 | [44] 0.983 | [45] 0.993 | [46] 0.904 | [47] 0.952 | [48] 1 | [49] 0.924 | [50] 0.993 | [51] 0.884 | [52] 1 | [53] 0.999 | [54] 0.994 | [55] 1.01 | [56] 0.994 | [57] 0.83 | [58] 0.964 | S. cerevisiae deletion strains, locus YNL128W, strain TEP1, active compounds read low 0.998 | S. cerevisiae deletion strains, locus YNL153C, strain GIM3, active compounds read low 0.978 | [59] 0.914 | [60] 1.02 | [61] 1 | [62] 1.01 | [63] 0.968 | S. cerevisiae deletion strains, locus YNL322C, strain KRE1, active compounds read low 0.985 | [64] 1.02 | [65] 1.15 | [66] 0.982 | [67] 0.998 | [68] 1.01 | [69] 0.987 | [70] 0.991 | [71] 0.938 | [72] 0.999 | [73] 0.904 | S. cerevisiae deletion strains, locus YPL241C, strain CIN2, active compounds read low 0.995 | [74] 0.987 | [75] 1 | [76] 0.985 | [77] 0.985 | [78] 0.972
